Assay outcomes from PubChem BioAssay.
LmPK activator – activators of Leishmania mexicana pyruvate kinase. Q27686. purified LmPK, Kinase-Glo ATP luminescence, 1 h. activity change, negative = inhibition, % at 57.5 µM. 290,000 tested, under 10 active. AID 1722; calls by dose curve
Target sequence (Q27686 whole entry, looked up): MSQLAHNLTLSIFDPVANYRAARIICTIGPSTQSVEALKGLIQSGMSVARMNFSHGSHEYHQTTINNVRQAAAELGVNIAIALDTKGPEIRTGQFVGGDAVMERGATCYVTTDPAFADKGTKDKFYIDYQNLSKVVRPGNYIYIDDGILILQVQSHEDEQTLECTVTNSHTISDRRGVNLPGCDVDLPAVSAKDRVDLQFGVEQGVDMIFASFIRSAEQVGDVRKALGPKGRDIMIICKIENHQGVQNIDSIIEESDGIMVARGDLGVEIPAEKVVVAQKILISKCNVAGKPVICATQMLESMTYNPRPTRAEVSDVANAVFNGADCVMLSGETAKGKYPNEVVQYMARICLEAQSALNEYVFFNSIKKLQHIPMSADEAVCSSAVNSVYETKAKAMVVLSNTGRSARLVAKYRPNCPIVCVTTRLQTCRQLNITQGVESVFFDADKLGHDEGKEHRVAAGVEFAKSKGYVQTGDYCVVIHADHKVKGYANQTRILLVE
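Coupled luminescent assay: ATP produced by LmPK (0.1 nM) from ADP (0.1 mM, ~10-fold below Km) and PEP (0.5 mM, at Km) after 1 h RT, detected with Kinase-Glo. Data scaled between no-enzyme and uninhibited controls.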
* marks the source's active call; other numbers are inactive results. Not all results are given here.

`Cc1ccccc1-c1nnc(-c2cccs2)o1` gave LmPK activator -34.
For CSc1nnc(NC(=O)c2ccc(S(=O)(=O)N(C)C)cc2)s1 the results were LmPK activator -33.
CCC(=O)Oc1ccc(C(=O)Nc2ccc3c(c2)OCO3)cc1 was read as LmPK activator -37.
`CC1=C/C(=C(\c2cc(C)c(O)c(Br)c2)c2ccccc2S(=O)(=O)O)C=C(Br)C1=O` gave LmPK activator -93.
For CN(Cc1ccon1)Cc1cn(C)nc1-c1cccc(Cl)c1 the results were LmPK activator -110.
Screening Cc1ccn2cc(-c3ccc(O)c(O)c3)nc2c1 returned LmPK activator -59.
Cc1nc(S/C(C(=O)O)=C2/C(=O)Nc3ccccc32)n[nH]1 was read as LmPK activator -47.
`COc1ccc(-c2n[nH]c(=S)n2-c2ccc(Br)cc2)cc1OC` gave LmPK activator -74.
COC(CNC(=O)CCc1c(C)nc2c(-c3ccccc3)c(C)nn2c1C)OC was read as LmPK activator 2.
COc1ccc(/C=C/C(=O)c2cc3c(cc2N)OCO3)cc1 was read as LmPK activator -34.
Screening CC(C)(C)C1=CC=C(C(C)(C)C)C(=O)C1=O returned LmPK activator -68.
CC(C1CC2CCC1C2)n1c(-c2cccs2)n[nH]c1=S (configuration not stated) was read as LmPK activator -87.
`Cc1nc(-c2ccc(NC(=O)c3ccc(Br)o3)cc2)cs1` gave LmPK activator -30.
Screening CN(C)S(=O)(=O)c1cccc(C(=O)N=C2N=C3C=CC(Cl)=CN3Cc3ccccc32)c1 returned LmPK activator -44.
`C/C(=N\NC(=O)c1ccccc1NC(=O)c1ccc(Cl)cc1)c1ccncc1` gave LmPK activator -40.
For COc1cc(O)oc1C=Nc1ccc(C(=O)O)cc1 the results were LmPK activator -62.
For COc1cccc(C=Nc2cccc3c(=O)[nH][nH]c(=O)c23)c1O the results were LmPK activator -50.
For Cc1ccc(-c2nc3ccccc3nc2NN)cc1 the results were LmPK activator -48.
`COc1ccc(OC)c(S(=O)(=O)ON2C(=O)c3ccccc3C2=O)c1` gave LmPK activator -59.
`CCCCOc1ccc(Nc2cc(Cl)ccc2C(=O)O)cn1` gave LmPK activator -35.
For CCOC(=O)C(=O)Nc1cc(C)on1 the results were LmPK activator -66.
Screening C/C(=N/OC(=O)c1ccccc1)c1oc(C)nc1C returned LmPK activator -40.
S=c1[nH]nc(CCc2ccccc2)n1-c1ccccc1 was read as LmPK activator -73.
Screening COc1cccc(-c2ccc(SCc3ccccn3)nn2)c1 returned LmPK activator -64.
CSc1nc(O)c(N=Nc2ccc(F)cc2F)c(=O)[nH]1 was read as LmPK activator -78.
`Cc1ccccc1C(=O)O/N=C(\N)c1ccncc1` gave LmPK activator -36.
CCn1cc(-c2n[nH]c(=S)n2-c2ccc(C)cc2Br)c(=O)c2ccc(C)nc21 was read as LmPK activator -83.
Screening Fc1ccc(-c2nc(-c3cnccn3)no2)c(Cl)c1 returned LmPK activator -59.
For C=CCOc1ccc(C=Nc2ccc(C)c(Cl)c2)c(O)c1 the results were LmPK activator -35.
c1csc(-c2nc(CN3CCSCC3)cs2)c1 was read as LmPK activator -61.
Screening CS(=O)(=O)C1=NSC2=NC(=O)/C(=C\c3ccc(OC(=O)c4ccco4)c(Br)c3)C(=N)N21 returned LmPK activator -31.
CCOc1ccc(Cc2c(C)[nH]c3ccc(C(=O)O)cc3c2=S)cc1 was read as LmPK activator -43.
Screening CCCCC(CC(O)COCCC)c1n[nH]c(=S)n1-c1ccccc1 (configuration not stated) returned LmPK activator -46.
COc1ccc2c(=O)c(-c3ccc4c(c3)OCO4)coc2c1 was read as LmPK activator -33.
Screening CC(C)n1c(CSCc2ccc(Cl)cc2Cl)n[nH]c1=S returned LmPK activator -64.
`Fc1ccc(NCc2n[nH]c(=S)n2Cc2ccccc2)cc1` gave LmPK activator -38.
For CN(C(=O)c1ccco1)c1nc2c(s1)CCCC2 the results were LmPK activator -89.
`CC(C)Cc1cc(CN2CCC(CO)(Cc3cccc(C(F)(F)F)c3)CC2)[nH]n1` gave LmPK activator -34.
For CCOC(=O)N1CCN(Cc2nnc(-c3ccccc3C)o2)CC1 the results were LmPK activator -115.
`Cc1ccc(-c2c[nH]c(=S)n2-c2ccccc2F)cc1` gave LmPK activator -33.
`CCOc1cc(/C=N/N=C2/NC(=O)C(CC(=O)O)S2)ccc1OCc1ccccc1Cl` (configuration not stated) gave LmPK activator -80.
S=c1[nH]nc([C@@H]2C[C@H]2c2ccccc2)n1-c1ccccc1Cl was read as LmPK activator -68.
O=C(CBr)c1ccc([N+](=O)[O-])c(CS(=O)(=O)c2ccc(Cl)cc2)c1 was read as LmPK activator 2.
For COc1ccc(/C=N/Nc2ncccc2[N+](=O)[O-])c(OC)c1 the results were LmPK activator -68.
`Cc1ccc(O)c(-n2nc3ccccc3n2)c1` gave LmPK activator -46.
Screening c1ccc(-c2nc(-c3nccc4ccccc34)oc2-c2ccccc2)cc1 returned LmPK activator -30.
For CCCCc1n[nH]c(=S)n1Cc1ccc(C)cc1 the results were LmPK activator -39.
Cc1nc2cc(NC(=O)Nc3ccccc3Cl)ccc2n1C was read as LmPK activator -41.
`Cn1c(=O)c2c([nH]c(=S)n2Cc2ccc(Cl)cc2)n(C)c1=O` gave LmPK activator -33.
For N#CC(Cc1ccc(OC(F)F)cc1)c1nc2ccccc2[nH]1 (configuration not stated) the results were LmPK activator -44.
Screening Cc1cc2c(cc1C)CN(c1ccccc1)C2 returned LmPK activator -70.
COc1c(Cl)cccc1-c1cn2ccccc2n1 was read as LmPK activator -69.
CCc1nc2sc3c(O)cc(=O)[nH]c3c2cc1C was read as LmPK activator -37.
`Cc1cccc2c1c1ccc3c(c1n2C)C(=O)C=CC3=O` gave LmPK activator -30.
COc1ccccc1N1C(=O)C=C(Sc2nc(C)cc(C)n2)C1=O was read as LmPK activator -59.
Screening O=C(NC(=O)c1ccccc1O)c1ccc2c(c1)CCO2 returned LmPK activator -41.
O=C(NCc1ccccc1)c1cc2ccc(O)cc2oc1=O was read as LmPK activator -34.
`C/C(=N\NC(=O)c1ccccn1)c1ccc(C(=O)O)s1` gave LmPK activator -61.
Screening O=C(c1ccc(Br)o1)N1CCc2ccccc21 returned LmPK activator -112.
Screening c1coc(-c2nnc(-c3ccco3)nn2)c1 returned LmPK activator -30.
`Cc1cc(N2C(=O)C=CC2=O)c([N+](=O)[O-])cc1C` gave LmPK activator -32.
CCCCN(CC)CCCNC(=O)CN1C(=O)CSc2ccc(S(=O)(=O)N3CCOCC3)cc21 was read as LmPK activator -33.
`COc1ccc(C2=CC(=O)C=CC2=O)cc1` gave LmPK activator -101.
`Cc1ccc(/C=C(\C#N)C(=O)Nc2ccccn2)o1` gave LmPK activator -43.
For CC(=O)c1cn(Cc2ccccc2)c(=O)[nH]c1=O the results were LmPK activator -37.
`CC(C)n1c(=S)[nH]c2cc(Cl)ccc21` gave LmPK activator -51.
